# Compound activity: PubChem, National Center for Advancing Translational Sciences (NCATS)
# Only some compounds are listed: those with a hit (about 21% of all), similar ones and a draw of the others.
# SARS PLP yeast – SARS-CoV PLP inhibition in yeast. hit rate 0.19% among 330,000. S. cerevisiae expressing SARS-CoV PLpro, growth rescue. Potency, µM (highest dose often 32.9 µM), actives largely listed as activators; note: nearly all actives have a fitted effect of over 55% in size
# NS1 inh – blocks influenza NS1 protein function | Potency, µM (titrated, usually from 46.1 µM) | hit rate 0.4% among 270,000 | AID 2326; note: actives are rising curves; nearly all actives have a fitted effect of over 50% in size
#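 S. cerevisiae expressing influenza A NS1, grown in glucose, washed, then diluted 1:100 into pH 6.0 -URA galactose medium with 23 nl compound. Growth recovery read as OD600; NS1-free strain serves as control.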
# CHX counter – counter-screen hit for Shiga toxin inhibitors, cycloheximide; AID 2314; max response, %; cell reporter, cycloheximide protein synthesis inhibition counterscreen; hit rate 12% among 300,000; in the data active = max response mostly above about 13%, no sharp cut-off; inactive = mostly below about 14%; note: read at 38.3 µM for the half of the compounds with a filed dose
# Pf growth 48h – P. falciparum growth inhibition at 48 hours (one generation). P. falciparum luciferase growth in erythrocytes, 48 h. Potency, µM (highest dose often 28.7 µM), hits mostly inhibitors. hit rate 5.9% among 310,000; active = well fitted inhibition curve with a large enough effect; inconclusive = small, poorly fitted or top-dose-only effect, or another doubt; inactive = no such curve, though single readings can be large or run the other way
#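 Compounds are pin-transferred into medium, infected erythrocytes (2% hematocrit, 0.1% parasitemia final) are added, and plates sit one parasite generation at 37 C in 5% CO2. Detection reagent is then added and luminescence measured.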
# Pf growth 96h – P. falciparum growth inhibition at 96 hours; P. falciparum luciferase reporter growth, 96 h; Potency, µM (series often up to 28.7 µM), actives largely listed as inhibitors; hit rate 6.9% among 320,000; AID 504834; active = well fitted inhibition curve with a large enough effect; inconclusive = small, poorly fitted or top-dose-only effect, or another doubt; inactive = no such curve, though single readings can be large or run the other way
#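 Erythrocytes infected with luciferase-expressing P. falciparum were dispensed at 2% hematocrit and 0.05% parasitemia (final), then incubated with compounds 96 hours at 37 C in 5% CO2. Luminescence after detection reagent addition reported growth.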
# Shiga inhibitor – inhibitors of Shiga toxin in Vero cells; AID 2315; inhibition, % at 38.7 µM; Vero cells, Shiga toxin protein synthesis inhibition reporter; hit rate 9.2% among 290,000; in the data active = inhibition mostly above about 28%, no sharp cut-off; inactive = mostly below about 43%
# A number is an active result; . = inactive; ? = inconclusive; / = no result shown; [ ] = dose if it differs, or a comment. Unless noted, calls come from the whole dose curve.
SMILES,SARS PLP yeast,NS1 inh,CHX counter,Pf growth 48h,Pf growth 96h,Shiga inhibitor
CSCc1ccc(C(=O)N2CCC(N3CCC(C(=O)NC(C)C)CC3)CC2)o1,.,.,.,.,.,.
COc1ccccc1CCNC(=O)c1ccoc1C,.,.,19.3,.,.,.
COc1cc(C2CC(=O)c3cnc(N4CCN(Cc5ccccc5)CC4)nc3C2)cc(OC)c1OC (stereo unspecified),.,.,.,9.3µM,.,.
O=C(NC1CC1)C1=C[C@H](c2csc3ccccc23)C[C@H](OCc2ccc(CO)cc2)O1,.,.,.,?,?,.
CC1=NN(C(=O)c2ccoc2C)C(O)(C(F)(F)F)C1 (stereo unspecified),.,.,50.1,?,.,44.1
COC1=C(Nc2ccccc2OC)C(=O)c2ccccc2C1=O,.,.,.,2.3µM,2.3µM,.
CCOC(=O)C1=C(c2ccccc2)NC(SCC(=O)NC2CCCCC2)=C(C#N)C1c1ccco1 (stereo unspecified),.,.,.,11.7µM,.,.
O=C(c1cn(-c2ccccc2)nc1-c1cccs1)N1CCN(c2ccc(F)cc2)CC1,.,?,.,?,9.3µM,.
COCCN(Cc1cc2cc(C)ccc2n2nnnc12)C(=S)Nc1cccc(C)c1,.,/,.,5.2µM,.,.
Cc1cc(Cl)c2oc(C(=O)NC3CCC(O)CC3)c(C)c2c1 (stereo unspecified),/,.,21,.,.,/
C=C(C)COc1ccc2c(C)c(CC(=O)N3C[C@H]4C[C@@H](C3)c3cccc(=O)n3C4)c(=O)oc2c1C,.,.,.,?,11.7µM,.
CC1(C)CC(NC(=O)c2ccc3c(c2)OCO3)CC(C)(C)N1,.,.,.,.,.,.
COc1ccccc1Nc1ncccc1C(=O)O,.,.,.,.,9.3µM,.
CCc1ccc(C2c3[nH]c4ccccc4c3CCN2C(=O)CNC(N)=O)cc1 (stereo unspecified),.,.,.,?,.,.
O=[N+]([O-])c1ccccc1N/N=C/c1ccccc1,.,.,35.1,.,?,62.4
COc1cc(C(C)=O)ccc1OCC(O)CNCC(O)c1ccccc1 (stereo unspecified),.,.,.,/,.,.
O=C(c1cccc(Oc2ccccc2)c1)N1CCOCC1,.,.,.,?,.,.
CCC(=O)c1ccc2ncccc2c1,.,.,21.2,.,.,44.0
CCN(CC)C(=O)CN1CCN(Cc2ccc3c(c2)OCO3)CC1,.,.,.,.,.,.
COc1ccc2c(-c3ccccc3)cc(=S)[nH]c2c1,.,.,.,?,?,.
O=[N+]([O-])c1ccc2c(c1)[nH]c(=S)n2-c1ccccc1,.,.,.,.,.,.
Cc1ccc(NC(=O)N2C(=O)C3(OCCO3)c3ccccc32)cc1,.,.,43,.,6.6µM,93
O=C(CNC(=S)N(Cc1ccccc1)Cc1cccnc1)NC1CCCCC1,.,.,.,?,9.3µM,.
Cc1nnc(-c2cnn(-c3ccccc3)c2N)n1Cc1ccccc1,.,.,.,.,.,.
CC1CC(C)(C)NC(=S)N1CCC(=O)N1c2ccccc2CC1C (stereo unspecified),.,/,.,.,.,.
SMILES,SARS PLP yeast,NS1 inh,CHX counter,Pf growth 48h,Pf growth 96h,Shiga inhibitor
O=C(Nc1cccc(Cl)c1)Nn1cnnc1,.,.,.,.,.,.
CCC(C)(C)NC(=O)Cc1ccc(C)cc1,.,.,21,/,.,83
COc1ccc2cc(C(=O)C3CCCN(C(=O)c4cccnc4)C3)ccc2c1 (stereo unspecified),.,.,.,.,12µM,.
CN(CC(=O)NCc1ccco1)C(=O)C1CC(=O)N(c2ccc3c(c2)OCCO3)C1 (stereo unspecified),.,/,/,.,.,/
CCCCn1c(N2CCCC2)nc2c1c(=O)[nH]c(=O)n2C,.,.,.,.,.,.
CCOC(=O)C(=CNc1cccnc1Oc1ccc(C)c2c1CCC2)C(=O)OCC,.,.,.,11.7µM,8.28µM,.
COc1ccc(Nc2ncnc3sc(C)cc23)c(OC)c1,.,.,23.3,.,?,48.1
CCOc1ccc(Br)cc1CNCCN1CCOCC1,.,.,.,.,12µM,.
O=C1CCC(C(=O)N2CCCC2)CN1Cc1cccc(C(F)(F)F)c1 (stereo unspecified),.,.,.,.,.,.
CC(C)(C)N1CC23CCC(C[C@@H]2C1=O)O3 (stereo partly specified),.,/,/,.,.,/
COc1ccc(Cl)cc1NC(=O)Nc1ccc(C(=O)N2CCCC2)cc1,.,.,16.8,.,.,54.7
Cc1ccc(-c2csc3nc4cc(C(N)=O)ccc4c(=O)n23)cc1,.,.,.,.,.,.
C=CCNc1oc(COc2ccc(C)cc2)nc1C#N,.,.,25.5,/,6.57µM,136.3
CCN(CC(=O)Nc1ccc(NC(C)=O)cc1)C(=O)C1COc2ccccc2O1 (stereo unspecified),.,.,.,.,.,.
CC(C)(C)N1C(=O)[C@H]2[C@@H](c3ccc(Br)cc3)N3C(=O)N(c4ccccc4)C(=O)[C@@]3(C)[C@H]2C1=O,.,.,.,?,13µM,.
O=C(Nc1ccc(Br)c(Cl)c1)c1ccco1,.,.,41,.,.,76
Cc1ccc(-c2nc(-c3ccccn3)no2)cc1Cl,.,.,.,.,/,.
Cn1c(SCC(=O)N2c3ccccc3CCc3ccccc32)nnc1-c1cc2ccccc2cc1O,.,?,.,1.9µM,.,.
S=C(c1ccc(-c2ccc(Cl)cc2)o1)N1CCCCC1,.,.,39.1,.,.,95.5
CN1CCC/C1=C/C=C1\SC(=S)NC1=O,.,.,.,.,?,35
COC(=O)[C@H](Cc1ccccc1)NC(=O)NCc1cccs1,.,.,.,.,/,.
Cc1ccc(C(=O)NC(N2CCCC2)C(Cl)(Cl)Cl)cc1 (stereo unspecified),.,.,.,.,?,.
CCOc1ccc2nc(-c3cc(NC(C)=O)ccc3O)sc2c1,.,.,35.0,.,.,.
CCOC(=O)c1c(NC(=O)CSc2ncnc3[nH]ncc23)sc2c1CCC(C)C2 (stereo unspecified),.,.,.,?,?,.
Cc1ccc(-c2nn(-c3ccccc3)cc2CO)cc1,.,.,42,.,.,144
COc1cc(C(=O)NNC(=O)CNC(=O)c2ccc(Br)o2)cc(OC)c1OC,.,.,.,.,.,.
Cc1ccc(C(=O)NCC(=O)OCCOc2ccccc2Cl)cc1,.,/,/,.,.,/
Cc1ccccc1NC(=O)CSc1nc(O)cc(=O)n1C,.,.,.,.,.,.
CCN(CC)C(=O)Oc1c(Cl)cc(Cl)c2cccnc12,.,.,.,.,.,.
CCc1ccc(NC(=O)c2c(C(=O)Nc3ccccc3)sc3nc(C)cc(=O)n23)cc1,.,/,.,?,.,.
